Source: PubChem
The full list was thinned out, with hits kept by preference.
RE007 growth inh: less growth of the S. pombe RE007 Vpr strain. S. pombe RE007 Vpr strain, BacTiter-Glo ATP luminescence, 24 h. Potency, µM (top dose mostly 92.2 µM), most hits filed as inhibitors. 360,000 compounds, 0.21% hits. AID 651644; active = well fitted falling curve with a large enough effect; inconclusive = small, poorly fitted or top-dose-only effect; inactive = no such curve, though single readings can be large or run the other way; note: nearly all actives have a fitted effect of over 50% in size
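Fission yeast strain RE007, carrying one chromosomally integrated HIV-1 vpr copy, was seeded at OD 0.01 in PMG+AL medium with 23 nL pinned compound. After 24 h at 30 °C and 99% humidity, viability was read by BacTiter-Glo luminescence.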
Shiga inhibitor: inhibitors of Shiga toxin in Vero cells; Vero cells, Shiga toxin protein synthesis inhibition reporter; 290,000 compounds, 9.2% hits; inhibition, % at 38.7 µM; in the data active = inhibition mostly above about 28%, no sharp cut-off; inactive = mostly below about 43%
Tb PYK inh: T. brucei pyruvate kinase inhibition; TbPYK enzyme, Kinase-Glo Plus ATP luminescence, 45 min; Potency, µM (titrated, usually from 76.8 µM), most hits filed as inhibitors; 410,000 compounds, 0.12% hits; AID 624173; note: nearly all actives have a fitted effect of over 50% in size
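Screened from lowest to highest concentration, compounds were pinned into TbPYK/substrate mixtures, and ADP (130 uM final) was added. Plates sat at room temperature for 45 min prior to Kinase-Glo Plus detection by luminescence.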
Giardia FBPA inh: inhibitors of Giardia lamblia fructose-1,6-bisphosphate aldolase. A8B2U2. purified Giardia FBPA. Potency, µM (doses to about 59.6 µM), actives largely listed as inhibitors. 290,000 compounds, 0.71% hits. AID 2451; note: nearly all actives have a fitted effect of over 55% in size
Target sequence (A8B2U2 whole entry, looked up): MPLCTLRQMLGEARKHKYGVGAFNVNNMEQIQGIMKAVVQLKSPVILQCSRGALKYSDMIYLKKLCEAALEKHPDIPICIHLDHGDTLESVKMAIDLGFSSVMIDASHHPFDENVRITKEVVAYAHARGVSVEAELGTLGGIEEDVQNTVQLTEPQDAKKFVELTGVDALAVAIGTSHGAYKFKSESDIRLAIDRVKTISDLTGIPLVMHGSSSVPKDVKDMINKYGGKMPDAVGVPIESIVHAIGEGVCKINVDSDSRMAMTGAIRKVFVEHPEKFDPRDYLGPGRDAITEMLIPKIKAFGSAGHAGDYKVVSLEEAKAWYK
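Giardia FBPA (40 nM reagent) was preincubated 10 min at RT with compound (up to 57.5 uM final), then substrate plus GAPDH/TPI/NAD/arsenate coupling system with diaphorase/resazurin was added; resorufin fluorescence (525/598 nm) was read after 20 min.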
LmPK inh: blocks Leishmania mexicana pyruvate kinase activity. Q27686. purified LmPK, Kinase-Glo ATP luminescence, 1 h. Potency, µM (top dose mostly 57.5 µM), most hits filed as inhibitors. 290,000 compounds, 0.37% hits
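ATP generated from ADP (0.1 mM) and PEP (0.5 mM) by 0.1 nM LmPK over 1 h at room temperature (pH 7.2 imidazole buffer) was detected by coupled luciferase luminescence. Values were normalized to uninhibited and no-enzyme wells.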
CHX counter: counter-screen for Shiga toxin inhibitors: cycloheximide protein synthesis inhibition; cell reporter, cycloheximide protein synthesis inhibition counterscreen; max response, %; 300,000 compounds, 12% hits; AID 2314; in the data active = max response mostly above about 13%, no sharp cut-off; inactive = mostly below about 14%; note: read at 38.3 µM for the half of the compounds with a filed dose
A number is an active result; - = inactive; ? = inconclusive; . = no result shown; [ ] = dose if it differs, or a comment. Unless noted, calls come from the whole dose curve; as a rule, active = well fitted curve in the direction sought with a large enough effect; inconclusive = small, poorly fitted or top-dose-only effect, or another doubt; inactive = no such curve, though single readings can be large; an effect the other way counts as inactive or inconclusive.

SMILES | RE007 growth inh | Shiga inhibitor | Tb PYK inh | Giardia FBPA inh | LmPK inh | CHX counter
O=C(CN1CCN(S(=O)(=O)c2ccc(Cl)cc2)CC1)Nc1ccc(F)cc1F | - | - | - | - | - | 17
COc1cc(SC)ccc1C(=O)NCCc1ccccc1 | - | 73.9 | - | - | - | 49.2
CC(Cn1cncn1)NC(=O)c1cc(COc2cccc(C(F)(F)F)c2)on1 (stereo unspecified) | - | - | - | . | - | -
CC(C)(C)NC(=O)N1CCN(c2nc(-c3ccccc3)ns2)CC1 | - | 107.7 | - | - | - | 35.0
COc1ccc(C(=O)NNC(=O)c2ccc(C(C)(C)C)cc2)cc1 | - | - | - | - | - | -
CCOc1ccc(/C=C2\SC(=O)N(c3ccc(O)cc3)C2=O)cc1OC | - | - | - | - | - | 20
CC(C)(C)C(=O)NC(=S)NNC(=O)c1sc2ccccc2c1Cl | - | - | - | - | - | 48
O=C(OCC(=O)N1CCN(c2ccccc2)CC1)c1ncc(Cl)c(Cl)c1Cl | - | . | - | . | . | .
CC(C)(C)OC(=O)C(C)(C)Sc1nnc(N)s1 | - | - | - | - | - | -
Cc1ccc(NC(=O)Cn2nnc3ccccc32)cc1 | - | 68 | - | - | - | 37
CCOC(=O)C1=C(COC(=O)c2ccco2)NC(=O)NC1CC (stereo unspecified) | - | . | - | . | . | .
O=c1oc2ccccc2cc1-c1ccccc1 | - | - | - | - | - | 30
Cc1ccccc1NC(=O)c1c(C)oc2ccc(O)c(CN3CCCC(C)C3)c12 (stereo unspecified) | . | . | - | . | . | .
Cc1ccc(OCc2nc(-c3ccccn3)n[nH]2)cc1 | - | - | - | ? | - | 32
CCCCN=C1NN=C(c2ccc3c(c2)OCCO3)CS1 | - | - | ? | - | -[11.5 µM] | -
Cc1ccc2c(c1)c1c3n2CCN(CCC#N)C3CCC1 (stereo unspecified) | - | . | - | . | . | .
O=C(C[n+]1cc(Br)cc2ccccc21)c1ccc(Br)cc1 | - | - | - | - | - | -
C#CCn1c(=NC(=O)c2ccc(Br)s2)sc2cc(NC(C)=O)ccc21 | - | - | - | - | - | -
CN(C)S(=O)(=O)c1cccc(C(=O)OCC(=O)Nc2sccc2C#N)c1 | - | 74.5 | - | - | - | 56.3
CCOC(=O)c1c(C)[nH]c(C(=O)CSc2nccc(C)n2)c1C | - | 87 | - | - | - | 37
C=CCNC(=S)NC(=O)c1ccc(C)c(Br)c1 | ? | 100 | - | ? | - | 38
COc1cc(OC)c(NC(=O)CN2C(=O)CCn3nc(-c4cccn4C)cc32)cc1Cl | . | . | - | . | . | .
Clc1cc(CSc2ccccc2)nc(-c2ccccc2)n1 | - | - | - | - | - | 21.7
Cc1ccc(S(=O)(=O)NN=Cc2ccccc2Cl)cc1 | - | . | - | . | . | .
COc1ccc(NC(=O)c2ccccc2NC(=O)c2ccccc2C(=O)O)c(OC)c1 | - | 53 | - | - | - | 11
SMILES | RE007 growth inh | Shiga inhibitor | Tb PYK inh | Giardia FBPA inh | LmPK inh | CHX counter
Cc1cccc(OCC(=O)Nc2ccc(NC(=O)c3ccco3)cc2)c1 | - | - | - | - | - | -
c1ccc2c(c1)oc1c(Nc3ccc4c(c3)OCO4)ncnc12 | - | 100 | - | - | - | 45
Cc1ccc2nc(C(C)(C)C)c(Cc3cccc(F)c3)n2c1 | ? | . | - | . | . | .
CCCOC(=O)c1cc(-c2ccc(C=O)o2)ccc1Cl | - | - | - | - | - | 29
CC[C@H](CO)Oc1cc(NCc2cccc(N)c2)c2ncn(C(C)C)c2c1 | ? | . | - | . | . | .
O=C(COC(=O)C1=COCCO1)Nc1ccc(F)cc1 | - | . | - | . | . | .
O=C1c2ccccc2C(=O)N1c1ccc(Cl)cc1 | . | - | . | - | - | -
Cn1c(C(=O)NCc2cccc(Cl)c2)cc2oc3ccccc3c21 | . | . | - | . | . | .
CCOc1ccc(C(=O)Nc2ccc(-c3nc4cc(CC)ccc4o3)cc2)cc1 | . | . | - | . | . | .
Cc1ccc(CSc2ccc(-c3cccs3)nn2)cc1 | - | 47 | - | - | - | 46
COc1ccc(Cc2nc3ccc(C(=O)N(C)CCO)cc3o2)cc1 | - | - | - | - | - | -
O=C(Nc1ccc(Cl)c(C(F)(F)F)c1)C1CCCN(S(=O)(=O)c2cccc3cccnc23)C1 (stereo unspecified) | . | . | -[15.4 µM] | . | . | .
Nc1ccccc1C(=O)OCC(=O)c1ccc2c(c1)OCCO2 | - | 74 | - | - | 14µM | 31
COc1ccc(CCCNC(=O)C2Cc3c(-c4ccc5c(c4)OCO5)ccnc3O2)cc1 (stereo unspecified) | - | . | - | . | . | .
CCCOC(=O)c1ccc(NC(=O)Cc2csc(C)n2)cc1 | . | . | - | . | . | .
CCn1nc(C)c(CNC(=O)CCc2nnc(-c3ccc(C(C)=O)s3)o2)c1C | - | - | - | - | - | -
Cc1ccc(S(=O)(=O)c2nc(-c3ccccc3F)oc2N2CCCCC2)cc1 | . | . | - | . | . | .
O=C(CC1CC2CCC1C2)NC1CCCCCCC1 (stereo unspecified) | - | - | - | - | - | -
Nc1cc(=O)[nH]c(SCC(=O)N2N=C(c3ccc(Cl)cc3)CC2c2ccco2)n1 (stereo unspecified) | - | - | - | - | - | -
Cc1cccc(/N=C/c2c(O)[nH]c3ccccc23)n1 | - | 92 | - | - | - | 46
Cc1c(C(=O)OC2CCCC2C)[nH]c2c1C(=O)CCC2 (stereo unspecified) | - | 64 | - | - | - | 48
O=C(O)c1c(Cl)c(Cl)c(Cl)c(Cl)c1C(=O)OCC1CCCO1 (stereo unspecified) | - | . | - | . | . | .
O=C(N/N=C/c1cc([N+](=O)[O-])ccc1O)C12CC3CC(CC(C3)C1)C2 | - | - | - | - | - | 25
C#CCOCCOCCOCCNc1nc(N2CCN(C(=O)C([C@@H](C)CC)n3cc(C(N)CO)nn3)CC2)nc(N2CCN(C(=O)[C@H](CCC(=O)O)n3cc(C(N)[C@H](C)CC)nn3)CC2)n1 (stereo partly specified) | . | - | . | - | - | -
CSc1ccccc1NC(=O)Nc1ccccc1 | - | 91 | - | - | ? | 25
SMILES | RE007 growth inh | Shiga inhibitor | Tb PYK inh | Giardia FBPA inh | LmPK inh | CHX counter
CCS(=O)(=O)c1nc(S(=O)(=O)c2ccc(Cl)cc2)c(N2CCc3ccccc3C2)s1 | - | - | - | - | - | -
O=C(N1CCc2ccc(S(=O)(=O)N3CCN(S(=O)(=O)c4ccc5c(c4)OCCO5)CC3)cc2C1)C(F)(F)F | . | - | . | . | . | -
O=C(NCCc1ccc(Cl)cc1)Nc1ccc(Cl)cc1 | - | 43 | - | - | - | -
CS(=O)(=O)N1N=C(c2ccco2)CC1c1ccc(Br)cc1 (stereo unspecified) | - | - | - | - | - | 21
CN1C/C(=C/c2cccnc2)C(=O)/C(=C/c2cccnc2)C1 | - | - | - | - | - | 24.8
c1ccc2nc(-c3ccc(-n4ccnc4)cc3)ccc2c1 | - | 61 | - | - | - | 35
Cc1cccc(CNC(=O)c2cc3cc(S(=O)(=O)N4CCCCC4)ccc3n2C)c1 | . | . | - | . | . | .
Cc1ccsc1/C=N/Nc1cccc(C(=O)O)c1 | - | 118.2 | - | - | - | 55.9
